The text below walks through data of PubChem BioAssay.

Where “and” joins values, the source holds several entries; their conditions need not be identical. Identical values can stand only once. Calls of active or inactive are those of the source.

The subject of assay [1] is Human papillomavirus type 1a protein E7 (residues 44-93). Description: small molecules binding HPV E7 44-93 – biochemical, small-molecule microarray, residues 44-93, 635 nm fluorescence, primary screen (AID 1108).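 Note: E7 fragment applied at 1 µg/mL in TBST for 1 h at 4 C; score combines spot fluorescence with its signal to noise ratio.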 Conditions: fluorescence 635 nm, higher = more signal.
Assay [2] in a line: hepatitis C replication reporter changes, two-sided – Huh7 cells, luciferase reporter, HCV replication inhibitor project, primary screen (AID 1109).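 Note: huh7 hepatoma cells harbouring a luciferase neomycin HCV replicon reporter; luciferase luminescence as measure of HCV replicon replication; test concentration not given here.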 Conditions: Huh7 HCV replicon luciferase reporter, 48 h; higher = more signal.
The target in assay [3] is Left-right determination factor 2 (Homo sapiens) (UniProt O00292). The experiment in a line: small molecules binding LEFTY2 protein – biochemical, small-molecule microarray, 635 nm fluorescence scan, primary screen (AID 1110). Conditions: higher = more signal.
The target of assay [4] is Calmodulin-1 (Homo sapiens) (UniProt P0DP23). Description: small molecules binding calmodulin-1 with EGTA – biochemical, small-molecule microarray, Cy5-labelled CALM1, profiling panel (AID 1111).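 Note: labelled calmodulin applied in Tris saline Tween buffer holding calcium plus EGTA and DTT.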 The note with it: Cy5-CALM1 binding fluorescence, higher = more signal.
For assay [5] the target is unchanged. The experiment in a line: small molecules binding Ca-loaded calmodulin-1 – biochemical, small-molecule microarray, Cy5-labelled CALM1, plus calcium, artefact control for SMM control-protein annotation, profiling panel (AID 1112).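 Note: score merges spot fluorescence with signal to noise from triplicate slides.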 Conditions: Cy5-CALM1 binding fluorescence, higher = more signal.
A short description of assay [6]: probe aWnt5a binding to arrayed compounds – biochemical, biotinylated probe, 635/667 nm fluorescence, primary screen (AID 1113).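 Note: score merges 667 nm fluorescence intensity with signal-to-noise per printed feature.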 The note with it: small-molecule microarray, higher = more signal.
Assay [7] in a line: probe aShh binding to arrayed compounds – biochemical, biotinylated probe, 635/667 nm fluorescence, primary screen (AID 1114).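 Note: probe is biotin-labelled aShh protein from a stem cell growth factor screen; measures binding of labelled protein to compounds printed on the slide; score merges feature fluorescence at 667 nm with signal-to-noise.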 Conditions: small-molecule microarray, higher = more signal.
Assay [8] can be described thus: probe aNog binding to arrayed compounds – biochemical, biotinylated probe, 635/667 nm fluorescence, primary screen (AID 1115).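 Note: probe is biotinylated aNog protein used at 0.15 µg/mL for 1 h at 4 C; z-score combines 667 nm fluorescence of each spot with its signal to noise.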 Conditions: small-molecule microarray, higher = more signal.
Assay [9] deals with Torsin-1A-interacting protein 1 (Homo sapiens) (UniProt Q5JTV8). Description: compound microarray binding of lysate hLAP1 – cell lysate, small-molecule microarray, COS7 lysate, 635/667 nm fluorescence, primary screen (AID 1116). Conditions: 635 nm fluorescence, higher = more signal.
The target in assay [10] is Alpha-bungarotoxin (Bungarus multicinctus) (UniProt P60615). The experiment in a line: compounds binding labelled alpha-BTX control protein – biochemical, small-molecule microarray, Alexa647 label, 635/667 nm fluorescence, artefact control for SMM control protein annotation, profiling panel (AID 1117). Conditions: alpha-BTX-A647 binding fluorescence, higher = more signal.

The target in the next assay is Albumin (Bos taurus) (UniProt P02769). The experiment in a line: compounds binding labelled BSA control protein – biochemical, small-molecule microarray, Alexa647 label, 635/667 nm fluorescence, artefact control for SMM control protein annotation, profiling panel (AID 1118).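 Note: score merges 667 nm emission intensity and signal-to-noise per printed compound spot.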 Conditions: BSA-A647 binding, fluorescence 635 nm, higher = more signal.
Assay [11] can be described thus: probe aXIP binding to arrayed compounds – biochemical, NeuroSMM set, 635/667 nm fluorescence, primary screen (AID 1119).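 Note: probe is the protein aXip251-270 applied at 1 µg/mL to compound-printed slides; binding of probe to printed compounds measured as 667 nm fluorescence plus signal to noise.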 Conditions: small-molecule microarray, higher = more signal, called active from +8 up or from −8 down.
A short description of assay [12]: probe aNOTCH3 binding on compound microarray – biochemical, small-molecule microarray, 635/667 nm fluorescence, primary screen (AID 1120).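 Note: probe is a biotin-tagged antibody raised against NOTCH3 rather than NOTCH3 protein; score merges spot fluorescence near 667 nm with spot signal to noise.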 Conditions: higher = more signal.
Assay [13] can be described thus: probe aNOTCH2 binding on compound microarray – biochemical, small-molecule microarray, 635/667 nm fluorescence, primary screen (AID 1121).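 Note: score merges feature fluorescence read at 667 nm with its signal to noise.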 The note with it: higher = more signal.
Assay [14] addresses Carbonic anhydrase 2 (Homo sapiens) (UniProt P00918). Description: compounds binding carbonic anhydrase 2 – biochemical, small-molecule microarray, Alexa647-labelled CAII, profiling panel (AID 1122). The note with it: CAII-A647 binding fluorescence, higher = more signal.
The nature of assay [15]: COS7 lysate on small-molecule microarray, probe aHis, 635 nm (AID 1123).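 Note: z-score combines 667nm fluorescence intensity with signal-to-noise per printed compound spot.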 Conditions: COS7 cell lysate, fluorescence, higher = more signal.
A short description of assay [16]: probe aLAP1 signal on lysate-treated microarray – cell lysate, small-molecule microarray, COS7 lysate, primary screen (AID 1124).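 Note: lysate comes from COS7 cells expressing LAP1 and is applied at 0.3 µg/mL; score merges spot fluorescence near 667 nm with signal-to-noise over triplicate slides.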 Conditions: probe aLAP1, fluorescence, higher = more signal.
The next assay relates to Sam68 (KHDRBS1). Description: compounds binding KHDRBS1 protein – biochemical, small-molecule microarray, 635 nm fluorescence, primary screen (AID 1125).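 Note: score merges 667 nm channel intensity with signal to noise over triplicate slides.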 The note with it: higher = more signal.
Assay [17] has as its system Chordin-like protein 2 (CHRDL2). The experiment in a line: compounds binding chordin-like 2 – biochemical, small-molecule microarray, 635 nm fluorescence, primary screen (AID 1126).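 Note: printed compound slides probed with Chrdl2 protein at 4 µg/mL for 1 h at 4 C; score merges 667 nm emission intensity with signal to noise over three replicate slides.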 Conditions: fluorescence 635 nm, higher = more signal.
Assay [18] has as its target Concanavalin-A (Canavalia ensiformis) (UniProt P02866). The experiment in a line: compounds binding concanavalin A lectin – biochemical, small-molecule microarray, Alexa647 label, 635 nm, artefact control for SMM control protein annotation, primary screen (AID 1127).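 Note: z combines 667 nm emission intensity with signal-to-noise across three replicate slides.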 Conditions: ConA-A647 binding fluorescence, higher = more signal.

Sequence of Torsin-1A-interacting protein 1 (Homo sapiens) (Q5JTV8 whole entry, looked up): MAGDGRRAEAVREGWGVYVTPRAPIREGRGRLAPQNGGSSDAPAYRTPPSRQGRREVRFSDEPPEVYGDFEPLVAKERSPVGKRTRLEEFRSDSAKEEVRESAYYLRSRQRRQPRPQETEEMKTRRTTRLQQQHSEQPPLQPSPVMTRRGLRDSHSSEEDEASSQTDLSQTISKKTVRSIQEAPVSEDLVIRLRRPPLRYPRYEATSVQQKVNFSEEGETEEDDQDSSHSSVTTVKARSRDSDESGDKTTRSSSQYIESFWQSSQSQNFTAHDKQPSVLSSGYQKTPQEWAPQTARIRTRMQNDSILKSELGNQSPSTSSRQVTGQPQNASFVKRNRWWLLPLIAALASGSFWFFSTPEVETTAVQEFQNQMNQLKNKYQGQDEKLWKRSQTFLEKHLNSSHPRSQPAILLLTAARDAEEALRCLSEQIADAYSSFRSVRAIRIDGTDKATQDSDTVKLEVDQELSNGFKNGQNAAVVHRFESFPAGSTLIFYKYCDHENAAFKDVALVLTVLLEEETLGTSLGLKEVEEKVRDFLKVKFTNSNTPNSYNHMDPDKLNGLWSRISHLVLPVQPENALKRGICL
Sequence of Alpha-bungarotoxin (Bungarus multicinctus) (P60615 whole entry, looked up): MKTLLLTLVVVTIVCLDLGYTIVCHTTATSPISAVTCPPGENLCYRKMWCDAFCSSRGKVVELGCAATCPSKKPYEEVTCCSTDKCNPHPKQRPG
Sequence of Left-right determination factor 2 (Homo sapiens) (O00292 whole entry, looked up): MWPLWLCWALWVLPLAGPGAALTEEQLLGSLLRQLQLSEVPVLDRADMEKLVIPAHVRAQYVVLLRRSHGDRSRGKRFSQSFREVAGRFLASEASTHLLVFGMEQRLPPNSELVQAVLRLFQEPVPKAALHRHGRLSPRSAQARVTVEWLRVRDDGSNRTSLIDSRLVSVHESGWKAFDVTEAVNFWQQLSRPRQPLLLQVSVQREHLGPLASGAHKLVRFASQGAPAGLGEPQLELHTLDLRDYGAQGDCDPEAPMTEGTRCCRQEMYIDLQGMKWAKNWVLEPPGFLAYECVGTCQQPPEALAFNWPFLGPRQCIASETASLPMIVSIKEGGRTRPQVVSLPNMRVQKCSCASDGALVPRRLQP
Sequence of Concanavalin-A (Canavalia ensiformis) (P02866 whole entry, looked up): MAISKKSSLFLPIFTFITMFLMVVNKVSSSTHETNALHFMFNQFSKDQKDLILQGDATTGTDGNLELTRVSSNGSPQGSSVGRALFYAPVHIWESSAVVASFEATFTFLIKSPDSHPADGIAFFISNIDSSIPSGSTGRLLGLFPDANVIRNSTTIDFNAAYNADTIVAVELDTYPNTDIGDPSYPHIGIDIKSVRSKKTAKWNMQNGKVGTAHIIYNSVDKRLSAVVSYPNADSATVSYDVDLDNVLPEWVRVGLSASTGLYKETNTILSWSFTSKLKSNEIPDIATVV
Sequence of Albumin (Bos taurus) (P02769 whole entry, looked up): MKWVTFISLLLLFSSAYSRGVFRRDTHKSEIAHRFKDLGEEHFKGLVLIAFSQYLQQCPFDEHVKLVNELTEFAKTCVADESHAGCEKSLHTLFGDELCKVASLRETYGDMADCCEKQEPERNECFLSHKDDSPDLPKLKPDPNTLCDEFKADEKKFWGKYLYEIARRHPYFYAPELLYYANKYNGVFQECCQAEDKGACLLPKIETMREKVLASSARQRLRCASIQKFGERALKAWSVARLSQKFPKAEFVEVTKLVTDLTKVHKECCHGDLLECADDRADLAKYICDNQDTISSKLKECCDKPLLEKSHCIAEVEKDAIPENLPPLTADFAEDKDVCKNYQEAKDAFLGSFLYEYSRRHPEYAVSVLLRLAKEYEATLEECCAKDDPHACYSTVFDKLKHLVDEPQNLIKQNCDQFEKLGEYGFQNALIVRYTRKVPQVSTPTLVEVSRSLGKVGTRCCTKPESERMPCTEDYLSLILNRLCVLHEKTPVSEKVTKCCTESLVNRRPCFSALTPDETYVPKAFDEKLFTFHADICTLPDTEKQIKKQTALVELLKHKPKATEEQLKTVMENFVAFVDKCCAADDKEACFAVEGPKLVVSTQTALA

Regarding `CC(C)=NOCc1ccc(-c2cn([C@@H]3COC[C@H]3O)nn2)cc1`, the composite z-score in assay [1] is -0.0942; in [3] it was 0.679; in [4] it was 0.676; in assay [5], -0.358; in [6], -0.143; in [7], -0.17. For the same compound, the composite z-score in [8] was -0.248; in assay [9] it was 0.507; in assay [10], -0.175; with Albumin (Bos taurus), 0.655; in assay [12] it was -0.0179; in [13], -0.131. For the same compound, the composite z-score in [14] was -0.132; in assay [15], 0.355; in [16] it was -0.116; in the assay on Sam68 (KHDRBS1), -0.103; in [17] it was 0.329; in [18] it was 0.0843. In assay [2], this compound returned a z-score of 0.28. Moreover, in assay [11], the composite Z-score is 0.43 (inactive).

Take `C=CCN(C(=O)C(c1cccs1)N(C(=O)/C=C\C(=O)O)c1c(Cl)cccc1CO)C(C)(C)C` (stereo not given): the composite z-score in assay [1] is -1.05 and -0.821; in [3] it was -4.4 and -3.37; in assay [4], -1.1 and -0.796; in assay [5], 0.802 and 0.271; in assay [6], -0.304 and -0.202; in assay [7], -0.0769 and -0.138. Moreover, the composite z-score in assay [8] was -0.263 and -0.036; in [9] it was -1.05 and -1.62; in assay [10], -1.29 and -1.31; with Albumin (Bos taurus), -0.693 and -0.455; in assay [12], -0.538 and -0.562; in assay [13], -0.125 and -0.182. In addition, the composite z-score in assay [14] was 0.884 and 0.936; in [15] it was -0.625 and -0.42; in [16] it was -0.766 and -0.131; in the assay with Sam68 (KHDRBS1), -1.95 and -0.769; in [17] it was -2.35 and -3.64; in assay [18], -1.12 and -0.782. For the same compound, the z-score in assay [2] is -0.814 and -1.62. The composite Z-score in assay [11] was 0.0333 (inactive) and 0.242 (inactive).

On to `COC(=O)[C@@]1(Cc2ccc(OC)cc2)[C@H]2c3cc(C(=O)N(C)C)n(Cc4ccc(O)c(OC)c4)c3C[C@H]2CN1C(=O)c1ccccc1`, for which the composite z-score in [1] is 1.31 and 1.43; in assay [3] it was -0.3 and -0.586; in assay [4] it was 2.32 and 1.21; in [5], 0.88 and 0.206; in assay [6] it was -0.208 and 0.201; in assay [7], -0.374 and 0.632. In addition, the composite z-score was 0.231 and 1.94 in assay [8]; 2.63 and 1.12 in assay [9]; 0.526 and 0.245 in assay [10]; 1.03 and 0.843 with Albumin (Bos taurus); 0.359 and 0.68 in assay [12]; 0.357 and 0.124 in assay [13]. For the same compound, the composite z-score in assay [14] was 0.893 and 0.406; in assay [15], 1.81 and 2.81; in assay [16], 1.17 and 0.341; in the assay on Sam68 (KHDRBS1), 0.725 and 1.22; in [17], -1.12 and -0.44; in [18], 0.311 and 0.836. Also, the z-score in assay [2] was -1.33 and -1.83. The composite Z-score in assay [11] was -0.0164 (inactive) and -0.483 (inactive).

In the case of `C=CC[C@@H](O)c1ccc(O)c(F)c1`, the composite z-score in assay [1] is -0.612 and -0.685; in assay [3], -2.46 and -1.47; in assay [4], -0.75 and -1.41; in assay [5], 0.0576 and -0.0804; in assay [6], -0.0399 and -0.278; in [7] it was -0.332 and -0.124. The composite z-score in [8] was -0.116 and -0.62; in assay [9] it was -0.635 and -0.47; in assay [10], -1.9 and -2.33; with Albumin (Bos taurus) it was 0.27 and 0.242; in [12], -0.478 and -0.553; in assay [13] it was -0.214 and -0.196. For the same compound, the composite z-score is 0.818 and 0.758 in assay [14]; -0.301 and -0.323 in assay [15]; -0.0711 and -0.495 in assay [16]; -0.601 and -0.896 in the assay on Sam68 (KHDRBS1); -1.22 and -1.15 in assay [17]; -1.51 and -1.15 in assay [18]. The z-score in assay [2] was -0.947 and 0.848. In assay [11], the composite Z-score is 0.276 (inactive) and 0.895 (inactive).

Consider `CC(CO)N1C(=O)[C@@H]2C3C(=O)OCCC=C[C@H]3OC23C=CCN(Cc2ccccc2)C(=O)[C@@H]13` (stereo not given in full), for which the composite z-score is 0.0364 and -1.19 in assay [1]; -1.26 and -1.45 in assay [3]; -0.792 and 0.0954 in [4]; -0.803 and 0.748 in [5]; -0.154 and -0.21 in assay [6]; -0.291 and -0.154 in assay [7]. Besides, the composite z-score was 0.211 and -0.246 in [8]; 1.29 and -0.62 in assay [9]; -1.73 and -0.88 in assay [10]; -0.561 and -0.652 in the assay with Albumin (Bos taurus); -0.207 and -0.136 in assay [12]; -0.174 and -0.133 in assay [13]. The composite z-score in assay [14] was 0.84 and 0.944; in assay [15], -0.205 and 0.481; in [16], 0.716 and 0.0818; with Sam68 (KHDRBS1), -0.0818 and -0.239; in assay [17] it was -0.927 and -0.898; in assay [18] it was -1.3 and -1.38. Further, the z-score in assay [2] is -1.12 and -0.667. Besides, in [11], the composite Z-score is 0.0931 (inactive) and -0.171 (inactive).
